Results on 18 compounds are retold here after the supplement of paper PMC12669797.

One experiment relates to ES2. Kind of experiment: cell viability relative to DMSO control (MTS) (fraction of DMSO control); higher = more viable cells / less growth inhibition. Conditions: 10 µM; 48 h. The essentials:
(§1)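 TOV-21G and ES2 clear cell carcinoma cells were seeded at 5000 cells per well in 96-well plates and grown for 24 h. Cells then received a 367-compound […] library at 10 µM final concentration, with DMSO in control wells. After 48 h, viability was read by MTS assay (CellTiter 96 AQueous One Solution) following the maker's protocol. Cell viability is expressed as a fraction of the DMSO control.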

The next experiment relates to TOV-21G. The experiment is described as above. Conditions: 10 µM; 48 h. The essentials: as §1

Values joined by “and” are separate entries in the source; they are usually repeats but may differ in a detail not shown here. Identical values can stand only once. ± gives the standard deviation of the averaged measurements.

For `CNC(=O)c1cc(Oc2ccc(NC(=O)Nc3ccc(Cl)c(C(F)(F)F)c3)cc2)ccn1` [sorafenib], the cell viability with ES2 stood at 0.402; with TOV-21G, 0.604.
For `CN(C)CC(=O)Nc1ccc2[nH]c(=O)c3ccccc3c2c1` the same measures were 0.788 and 0.882.
In the case of `O=Nc1c(-c2c(O)[nH]c3cc(Br)ccc23)[nH]c2ccccc12` [GSK-3 inhibitor IX], the cell viability came out at 0.643 in the experiment on ES2 and 0.36 in the experiment with TOV-21G.
In the same order, the values of `CCN1/C(=C/C(C)=O)Sc2ccc(OC)cc21` are 0.857 and 1.01.
In the same order, the values of `Clc1ccccc1CNCC1CCC(CNCc2ccccc2Cl)CC1` (stereo unspecified) are 0.789 and 1.03.
For `CCN(CC)CC(=O)Nc1c(C)cccc1C` [Lidocaine] the same measures were 1.1 and 1.4.
For the compound `COC(=O)[C@H](CC(C)C)NC(=O)c1ccc(NC[C@@H](N)CS)cc1-c1ccccc1`, the cell viability in the experiment with ES2 was 1.09; with TOV-21G, 0.633.
In the same order, the values of `Nc1cccc2c1CN(C1CCC(=O)NC1=O)C2=O` (stereo unspecified) [lenalidomide] are 0.928 and 0.954.
In the same order, the values of `O=C(Nc1cccc(NC(=O)c2cccc(O)c2O)c1)c1cccc(O)c1O` are 0.614 and 0.302.
For `COc1cc(O)c(CC=C(C)C)c(O)c1C(=O)/C=C/c1ccc(O)cc1` [Xanthohumol] the same measures were 1.07 and 1.01.
Regarding `C[C@@H](N)[C@H]1CC[C@H](C(=O)Nc2ccncc2)CC1`, the cell viability with ES2 was 1.09 and 0.911; in the experiment on TOV-21G, 0.922 and 0.973.
Turning to `Cn1cnc2c(NCc3ccccc3)nc(NCCO)nc21` [Olomoucine], the figures for the cell viability in the experiment with ES2 and in the experiment on TOV-21G were 1.25 ± 0.25 and 1.27 ± 0.17, respectively.
`CCOC(=O)C1=C(N)Oc2ccc(Br)cc2C1C(C#N)C(=O)OCC` (stereo unspecified): the cell viability with ES2 worked out at 1.04; in the experiment on TOV-21G, 0.998.
In the same order, the values of `Cc1cn(-c2cc(NC(=O)c3ccc(C)c(Nc4nccc(-c5cccnc5)n4)c3)cc(C(F)(F)F)c2)cn1` [nilotinib] are 0.751 and 0.709.
For `Nc1ncn([C@H]2C[C@H](O)[C@@H](CO)O2)c(=O)n1` [Decitabine] the same measures were 0.757 and 1.11.
For `CSc1ccc(/C=C2/C(C)=C(CC(=O)O)c3cc(F)ccc32)cc1` [Sulindac sulfide] the same measures were 1.38 and 1.3.
Turning to `COc1cc2nc(N3CCCN(C)CC3)nc(NC3CCN(Cc4ccccc4)CC3)c2cc1OC`, the cell viability with ES2 came out at 0.42; with TOV-21G, 0.454.
In the case of `N#CC(=C(/N)Sc1ccccc1N)/C(C#N)=C(/N)Sc1ccccc1N`, the cell viability in the experiment on ES2 is 0.685 and 0.748; in the experiment with TOV-21G, 0.824 and 1.02.
